Reference: PubChem BioAssay
A number with no mark means an inactive call. For some of these results: Measured potencies and affinities stand elsewhere. Active and inactive are the calls of the source. Unless noted, how the calls were made is not given here.

How the values were obtained:
[1] = antimalarial activity against Dd2 strain (AID 2302;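 active means growth inhibition above 50% at the single 2 µM test dose, taken to imply half-maximal potency below 2 µM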;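 further: 0% = DMSO untreated growth and 100% = chloroquine plus artemisinin killed control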); conditions: P. falciparum Dd2 in RBCs, LDH growth readout, 72 h; at 2 µM; stronger effect = higher value
[2] = human hepatoma cell viability loss – ATP luminescence, cytotoxicity control for P. falciparum antimalarial project, primary screen (AID 2303;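 active means inhibition above 50%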;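 further: 0% = DMSO wells and 100% = digitonin-killed cells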); conditions: HepG2 viability, 24-48 h, at 10 µM, stronger effect = higher value
[3] = target: L-lactate dehydrogenase (Plasmodium falciparum (isolate CDC / Honduras)) (UniProt Q27743); experiment: PfLDH activity inhibition – cell lysate, 3D7 strain, counter-screen for P. falciparum growth inhibition project (AID 2304);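 further: 0% = vehicle and 100% = reference inhibitor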; conditions: P. falciparum 3D7 crude extract, LDH APAD/NBT absorbance; at 2 µM; stronger effect = higher value
Sequence of L-lactate dehydrogenase (Plasmodium falciparum (isolate CDC / Honduras)) (Q27743 whole entry, looked up): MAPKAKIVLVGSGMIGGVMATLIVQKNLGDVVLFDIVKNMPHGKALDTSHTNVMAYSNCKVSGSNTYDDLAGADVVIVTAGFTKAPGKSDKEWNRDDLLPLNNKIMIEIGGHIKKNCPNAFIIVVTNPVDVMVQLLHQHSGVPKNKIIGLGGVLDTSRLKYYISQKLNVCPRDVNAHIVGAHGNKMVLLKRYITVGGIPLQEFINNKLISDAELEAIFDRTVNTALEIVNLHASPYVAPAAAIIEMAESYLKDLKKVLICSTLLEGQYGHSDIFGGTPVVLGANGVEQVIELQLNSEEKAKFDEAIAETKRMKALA

[4] = inhibition of 3D7 malaria parasite growth – strain 3D7 (AID 2306);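 further: 0% = DMSO wells and 100% = chloroquine plus artemisinin control wells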; conditions: P. falciparum 3D7 erythrocytic growth, LDH absorbance, 72 h; at 2 µM; stronger effect = higher value
[5] = target: Calcium-dependent protein kinase 1 (Plasmodium falciparum (isolate 3D7)) (UniProt P62344); experiment: PfCDPK1 kinase inhibitors, biochemical, TCAMS library (AID 1159585; cut-off not given, nearly all actives have IC50 up to about 0.98 µM;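 further: inhibitors leave more ATP so luminescence rises with inhibition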); conditions: recombinant PfCDPK1, Kinase-Glo ATP depletion luminescence
Sequence of Calcium-dependent protein kinase 1 (Plasmodium falciparum (isolate 3D7)) (P62344 whole entry, looked up): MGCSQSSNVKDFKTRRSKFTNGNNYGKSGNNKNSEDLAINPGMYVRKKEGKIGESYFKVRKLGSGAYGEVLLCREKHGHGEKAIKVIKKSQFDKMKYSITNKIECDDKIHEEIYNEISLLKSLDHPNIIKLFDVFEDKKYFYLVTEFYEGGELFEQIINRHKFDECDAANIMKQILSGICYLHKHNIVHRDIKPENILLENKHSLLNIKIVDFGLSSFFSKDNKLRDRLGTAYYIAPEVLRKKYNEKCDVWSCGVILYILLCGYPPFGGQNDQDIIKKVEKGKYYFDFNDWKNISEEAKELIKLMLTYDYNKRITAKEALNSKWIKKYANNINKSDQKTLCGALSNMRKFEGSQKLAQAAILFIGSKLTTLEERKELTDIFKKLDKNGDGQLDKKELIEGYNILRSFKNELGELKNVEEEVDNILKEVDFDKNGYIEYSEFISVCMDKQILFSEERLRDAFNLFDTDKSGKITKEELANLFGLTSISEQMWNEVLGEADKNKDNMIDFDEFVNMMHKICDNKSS

[6] = target: Plasmodium falciparum protein kinase 6 (PK6, PF3D7_1337100) (UniProt Q8IDW1); experiment: PfPK6 kinase inhibitors, biochemical, TCAMS library (AID 1159586); conditions: recombinant PfPK6, Kinase-Glo ATP depletion luminescence
Sequence of Plasmodium falciparum protein kinase 6 (PK6, PF3D7_1337100) (Q8IDW1 1-305): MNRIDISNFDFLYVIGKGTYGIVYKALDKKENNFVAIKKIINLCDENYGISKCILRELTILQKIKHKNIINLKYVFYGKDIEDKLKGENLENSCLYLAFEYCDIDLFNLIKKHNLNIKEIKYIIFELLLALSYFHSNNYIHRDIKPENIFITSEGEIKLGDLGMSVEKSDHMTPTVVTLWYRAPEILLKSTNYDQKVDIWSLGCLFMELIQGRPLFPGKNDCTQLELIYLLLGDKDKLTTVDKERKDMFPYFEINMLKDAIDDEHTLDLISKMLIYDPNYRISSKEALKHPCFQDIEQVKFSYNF

[7] = target: Protein kinase 7 (PK7), Plasmodium falciparum 3D7 (PF3D7_0213400) (UniProt Q7YTF7); experiment: inhibition of Plasmodium PK7 catalytic activity – biochemical, TCAMS antimalarial set, Kinase-Glo luminescence (AID 1159587); conditions: recombinant PfPK7, Kinase-Glo ATP depletion luminescence
Sequence of Protein kinase 7 (PK7), Plasmodium falciparum 3D7 (PF3D7_0213400) (Q7YTF7 1-343): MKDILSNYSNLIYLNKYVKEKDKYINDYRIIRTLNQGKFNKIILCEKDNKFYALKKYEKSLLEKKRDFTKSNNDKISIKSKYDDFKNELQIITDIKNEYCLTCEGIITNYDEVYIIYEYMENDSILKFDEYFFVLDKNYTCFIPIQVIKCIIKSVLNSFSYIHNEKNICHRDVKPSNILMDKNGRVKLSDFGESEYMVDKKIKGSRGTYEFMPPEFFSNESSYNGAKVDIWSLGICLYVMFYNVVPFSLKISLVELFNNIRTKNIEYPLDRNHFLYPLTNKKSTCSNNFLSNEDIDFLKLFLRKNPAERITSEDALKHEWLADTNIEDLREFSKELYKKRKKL

[8] = target: Calcium-dependent protein kinase 4 (Plasmodium falciparum (isolate 3D7)) (UniProt Q8IBS5); experiment: PfCDPK4 kinase inhibitors, biochemical, TCAMS library (AID 1159588; cut-off not given, nearly all actives have IC50 up to about 0.91 µM); conditions: recombinant PfCDPK4, Kinase-Glo ATP depletion luminescence
Sequence of Calcium-dependent protein kinase 4 (Plasmodium falciparum (isolate 3D7)) (Q8IBS5 whole entry, looked up): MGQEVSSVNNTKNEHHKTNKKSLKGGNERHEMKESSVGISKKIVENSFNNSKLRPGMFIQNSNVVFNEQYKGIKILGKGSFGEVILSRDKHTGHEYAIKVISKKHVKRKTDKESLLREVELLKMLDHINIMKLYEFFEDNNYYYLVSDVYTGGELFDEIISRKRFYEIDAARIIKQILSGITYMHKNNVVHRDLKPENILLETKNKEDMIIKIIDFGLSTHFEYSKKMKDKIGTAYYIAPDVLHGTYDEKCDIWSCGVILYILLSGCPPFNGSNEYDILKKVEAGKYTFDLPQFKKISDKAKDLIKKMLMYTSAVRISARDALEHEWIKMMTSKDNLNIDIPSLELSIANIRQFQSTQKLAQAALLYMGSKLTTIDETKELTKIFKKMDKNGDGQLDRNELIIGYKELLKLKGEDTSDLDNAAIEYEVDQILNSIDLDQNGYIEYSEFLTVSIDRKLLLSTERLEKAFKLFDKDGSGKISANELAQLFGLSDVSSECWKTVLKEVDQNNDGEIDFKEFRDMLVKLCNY

| Compound | growth inhibition [1] | inhibition [2] | inhibition [3] [%] | growth inhibition [4] | outcome [5] | outcome [6] | outcome [7] | outcome [8] |
| --- | --- | --- | --- | --- | --- | --- | --- | --- |
| Cc1ccc(C(=O)N2CCN(Cc3nccs3)CC2)cc1 | -2% | -6% | 0 | 86% (active) | inactive | inactive | inactive | inactive |
| CC(=O)Nc1cccc(C(=O)Nc2ccc(-c3cccc(-c4nc5ccc(F)cc5[nH]4)c3)cc2)c1 | 8% | 90% (active) | 0 | 96% (active) | inactive | inactive | inactive | inactive |
| Cc1ccc(C(CC(=O)Nc2nccs2)c2ccc(OC(C)C)cc2)cc1 (stereo not given) | 90% (active) | 5% | 3 | 94% (active) | inactive | inactive | inactive | inactive |
| COc1ccc(CC2(c3ccc(F)cc3)N=C(N)N(CCCc3ccccc3)C2=O)cc1 (stereo not given) | 97% (active) | 38% | 0 | 99% (active) | inactive | inactive | inactive | inactive |
| Cc1cccc(C)c1CNc1cccc(-c2nc(C)c(C)[nH]2)c1 | 44% | 58% (active) | -3 | 99% (active) | inactive | inactive | inactive | inactive |
| Cc1cccc2[nH]c(-c3ccc(-c4cccc(CN5CCC(C(N)=O)CC5)c4)cc3)nc12 | 16% | 9% | 6 | 87% (active) | inactive | inactive | inactive | inactive |
| CC(C)CC1c2[nH]c3ccccc3c2CCN1C(=O)CCc1ccccc1 (stereo not given) | 82% (active) | -13% | -2 | 92% (active) | inactive | inactive | inactive | inactive |
| COc1ccc2nccc([C@@H](O)CN3CCC(NC(=O)c4ccc(C5(C(F)(F)F)N=N5)cc4)CC3)c2c1 | 41% | 8% | -8 | 97% (active) | inactive | inactive | inactive | inactive |
| Cc1nc2nc(N)nc(N)c2c(C)c1Cc1ccc(O)cc1 | 0% | 64% (active) | 1 | 94% (active) | inactive | inactive | inactive | inactive |
| Fc1ccc2nc(-c3ccc(-c4ccc(CNCCN5CCNCC5)cc4)s3)[nH]c2c1 | 2% | 24% | -1 | 96% (active) | inactive | inactive | inactive | inactive |
| CCOC(=O)c1ccc(NC(=O)N(Cc2ccc(-c3ccc(CN4CCNCC4)cc3)cc2)Cc2cccnc2)cc1 | 34% | 13% | 2 | 94% (active) | inactive | inactive | inactive | inactive |
| CC(C)c1ccc(NC(=O)c2cccc(CN3CCCN(Cc4cccc(O)c4)CC3)c2)cc1 | 33% | 25% | -2 | 97% (active) | inactive | inactive | inactive | inactive |
| CCc1ccc(C2CCN(CCCCNC(=O)c3ccc(-c4ccc(C#N)cc4)cc3)CC2)c(OCCO)c1 | 61% (active) | 24% | -4 | 94% (active) | inactive | inactive | inactive | inactive |
| O=C(Nc1ccc2c(c1)CN(Cc1ccc(N3CCCC3)o1)CCC2)c1cncs1 | 37% | 15% | -2 | 84% (active) | inactive | inactive | inactive | inactive |
| Cc1ccc2nc(C)cc(NN=Cc3cccc([N+](=O)[O-])c3)c2c1 | 99% (active) | 0% | 1 | 102% (active) | inactive | inactive | inactive | inactive |
| CC1(C)N=C(N)N=C(N)N1c1cccc(Cl)c1 | 96% (active) | 69% (active) | -1 | 96% (active) | inactive | inactive | inactive | inactive |
| Cc1cccc2[nH]c(-c3ccc(-c4cccc(CN5CCN(CC6CCCN(C)C6)CC5)c4)s3)nc12 (stereo not given) | 99% (active) | 47% | 4 | 100% (active) | inactive | inactive | inactive | inactive |
| O=C(Nc1cc(Cl)cc(Cl)c1)c1cnn(-c2ccc(F)cc2)c1C1CCNCC1 | -1% | 13% | -2 | 90% (active) | inactive | inactive | inactive | inactive |
| COC(=O)c1c(C#N)c(OC)cc(O)c1CSC[C@H](Nc1nc(-c2ccc([N+](=O)[O-])cc2)cs1)C(=O)NCCN1CCCCC1 | 88% (active) | 5% | -2 | 85% (active) | inactive | inactive | inactive | inactive |
| CC(C)NCc1ccc(-c2cccc(-c3nc4ccc(C(F)(F)F)cc4[nH]3)c2)cc1 | 100% (active) | 21% | -5 | 101% (active) | inactive | inactive | inactive | inactive |
